From PubChem BioAssay (NCI)
The panel holds about 83,000 compounds, 20% with a hit somewhere; the sample as a whole holds those more often.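 Cell lines were cultured in 96-well plates, exposed to a single compound concentration, and assessed for percent growth 48 hours later.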 Calls of active or inactive are those of the source. The calls were made as follows: active = growth percent below 10; inactive = the rest.

Key:
Assay in all cases: NCI-60 one-dose screen, 48 h (100 = growth as untreated, 0 = no growth, -100 = all killed)
Settings in all cases: 10 µM unless noted
SK-MEL-2 melanoma = tested on: SK-MEL-2 melanoma
EKVX NSCLC = tested on: EKVX NSCLC
SN12C renal = tested on: SN12C renal
UO-31 renal = tested on: UO-31 renal
TK-10 renal = tested on: TK-10 renal
ACHN renal = tested on: ACHN renal
CAKI-1 renal = tested on: CAKI-1 renal
CCRF-CEM leukemia = tested on: CCRF-CEM leukemia
MOLT-4 leukemia = tested on: MOLT-4 leukemia

Measured: growth

CC1(C)CC[C@]2(C(=O)NCC#CCN3CCOCC3)CC[C@]3(C)C(=CC[C@@H]4[C@@]5(C)Cc6c([nH]c7ccccc67)C(C)(C)[C@@H]5CC[C@]43C)[C@@H]2C1
inactive: SK-MEL-2 melanoma 94.6% | EKVX NSCLC 96.8% | SN12C renal 94.4% | UO-31 renal 81.6% | TK-10 renal 95.7% | ACHN renal 73.1% | CAKI-1 renal 81.9% | CCRF-CEM leukemia 83.1% | MOLT-4 leukemia 72.3%

Cc1ccc(C(=O)Nc2ccccc2C(=O)N/N=C(\c2ccccc2)c2ccccn2)cc1
active: UO-31 renal 3.57% | CCRF-CEM leukemia 8.79%
inactive: SK-MEL-2 melanoma 41.4% | EKVX NSCLC 13.1% | SN12C renal 28.9% | TK-10 renal 47.2% | ACHN renal 15.1% | CAKI-1 renal 10.5% | MOLT-4 leukemia 15.8%

O=C(Nc1nc(-c2ccc(Br)cc2)cs1)c1cc(-c2ccc(Br)cc2)nc2ccc(Cl)cc12
inactive: SK-MEL-2 melanoma 93.9% | EKVX NSCLC 77.8% | SN12C renal 85.1% | UO-31 renal 64.2% | TK-10 renal 115% | ACHN renal 85% | CAKI-1 renal 79.3% | CCRF-CEM leukemia 77.8% | MOLT-4 leukemia 80.6%

COc1ccc(/C(C)=N/NC(=O)CSc2nc3ccccc3c(=O)n2Cc2ccc(S(N)(=O)=O)cc2)c(OC)c1
inactive: SK-MEL-2 melanoma 115% | EKVX NSCLC 89.9% | SN12C renal 100% | UO-31 renal 80% | TK-10 renal 108% | ACHN renal 105% | CAKI-1 renal 89.9% | CCRF-CEM leukemia 104% | MOLT-4 leukemia 97.9%

CC[C@H](CC[C@@H](C)[C@H]1CC[C@H]2[C@@H]3CC=C4C[C@@H](OCCc5nn[nH]n5)CC[C@]4(C)[C@H]3CC[C@]12C)C(C)C
inactive: SK-MEL-2 melanoma 111% | EKVX NSCLC 102% | SN12C renal 108% | UO-31 renal 99.5% | TK-10 renal 101% | ACHN renal 105% | CAKI-1 renal 105% | CCRF-CEM leukemia 103% | MOLT-4 leukemia 100%

CCCC/C(=N\N=C(N)N)c1ccc(F)cc1
active: SK-MEL-2 melanoma 1.07%
inactive: EKVX NSCLC 44.5% | SN12C renal 37.5% | UO-31 renal 45.3% | TK-10 renal 50.7% | ACHN renal 43.6% | CAKI-1 renal 29.5% | CCRF-CEM leukemia 26.3% | MOLT-4 leukemia 32.4%

CSc1nc(O)c(-c2ccccc2)c(=O)[nH]1
inactive: SK-MEL-2 melanoma 103% | EKVX NSCLC 94.6% | SN12C renal 96.9% | UO-31 renal 92% | TK-10 renal 97% | ACHN renal 93.3% | CAKI-1 renal 93.6% | CCRF-CEM leukemia 102% | MOLT-4 leukemia 97%

CCc1c(Nc2ccc(C)cc2)nc(N)[nH]c1=O
inactive: SK-MEL-2 melanoma 98.1% | EKVX NSCLC 92.1% | SN12C renal 92.4% | UO-31 renal 85.8% | TK-10 renal 104% | ACHN renal 103% | CAKI-1 renal 91.7% | CCRF-CEM leukemia 104% | MOLT-4 leukemia 101%

CNC(=O)NCC1OC(n2cnc3c(NC(=O)Nc4ccccc4)ncnc32)C(O[Si](C)(C)C(C)(C)C)C1O[Si](C)(C)C(C)(C)C (configuration not stated)
inactive: SK-MEL-2 melanoma 56.7% | EKVX NSCLC 23.4% | UO-31 renal 48.3% | TK-10 renal 34.2% | ACHN renal 20.5% | CAKI-1 renal 59.5% | CCRF-CEM leukemia 42.6% | MOLT-4 leukemia 24.1%
active: SN12C renal -79.3%

Nc1c(Cl)cc([N+](=O)[O-])cc1Br
inactive: SK-MEL-2 melanoma 121% | EKVX NSCLC 89.1% | SN12C renal 97% | UO-31 renal 90% | TK-10 renal 115% | ACHN renal 112% | CAKI-1 renal 85.4% | CCRF-CEM leukemia 104% | MOLT-4 leukemia 105%

NC(=S)N/N=C(\c1ccc(Cl)cc1)C1CC1
inactive: SK-MEL-2 melanoma 106% | EKVX NSCLC 69.8% | SN12C renal 83% | UO-31 renal 58.7% | TK-10 renal 102% | ACHN renal 88.4% | CAKI-1 renal 81.1% | CCRF-CEM leukemia 63.2% | MOLT-4 leukemia 46.9%

Nc1nnc(C(=O)c2cnc3n(c2=O)CCCCC3)s1
inactive: SK-MEL-2 melanoma 112% | EKVX NSCLC 98.8% | SN12C renal 95.1% | UO-31 renal 86.3% | TK-10 renal 102% | ACHN renal 101% | CAKI-1 renal 92.3% | CCRF-CEM leukemia 128% | MOLT-4 leukemia 97.1%

O=S(=O)(O)c1cc(O)c2c(N=Nc3ccc(Nc4ccccc4)c4c(S(=O)(=O)O)cccc34)cc(S(=O)(=O)O)cc2c1
inactive: SK-MEL-2 melanoma 99.7% | EKVX NSCLC 103% | SN12C renal 99.2% | UO-31 renal 74.3% | TK-10 renal 106% | ACHN renal 98.5% | CAKI-1 renal 99.4% | CCRF-CEM leukemia 108% | MOLT-4 leukemia 110%

CCOC(=O)Oc1c(OC)cc(C(=O)O[C@@H]2C[C@@H]3CN4CCc5c([nH]c6cc(OC)ccc56)[C@H]4C[C@@H]3[C@H](C(=O)OC)[C@H]2OC)cc1OC
inactive: SK-MEL-2 melanoma 105% | EKVX NSCLC 64.6% | SN12C renal 60% | UO-31 renal 80.2% | TK-10 renal 99.7% | ACHN renal 66.5% | CAKI-1 renal 65.5%
active: CCRF-CEM leukemia -10.8% | MOLT-4 leukemia 7.97%

c1ccc2c(-c3c4ccsc4cc4[nH]c5ccccc5c34)c[nH]c2c1
inactive: SK-MEL-2 melanoma 23.9% | EKVX NSCLC 53.3% | SN12C renal 50.1% | UO-31 renal 40.1% | TK-10 renal 76% | ACHN renal 43.3% | CAKI-1 renal 34.5% | CCRF-CEM leukemia 19.8% | MOLT-4 leukemia 32.2%

COc1ccc(Cn2nc3c(c2-c2cc(OC)c(OC)c(OC)c2)-c2oncc2CC3)cc1
inactive: SK-MEL-2 melanoma 103% | EKVX NSCLC 85.6% | SN12C renal 93.5% | UO-31 renal 65.8% | TK-10 renal 96.2% | ACHN renal 91.9% | CAKI-1 renal 65.2% | CCRF-CEM leukemia 103% | MOLT-4 leukemia 77.9%

COc1ccccc1OCC(=O)N1CCCCCC1
inactive: SK-MEL-2 melanoma 114% | EKVX NSCLC 89.6% | SN12C renal 103% | UO-31 renal 92% | TK-10 renal 96.1% | ACHN renal 105% | CAKI-1 renal 84.1% | CCRF-CEM leukemia 101% | MOLT-4 leukemia 86.9%

CN1CCN(CC#CCNC(=O)[C@]23CCC(C)(C)C[C@H]2C2=CC[C@@H]4[C@@]5(C)Cc6c([nH]c7ccccc67)C(C)(C)[C@@H]5CC[C@@]4(C)[C@]2(C)CC3)CC1
inactive: SK-MEL-2 melanoma 98.3% | EKVX NSCLC 83.3% | SN12C renal 77.8% | UO-31 renal 64.2% | TK-10 renal 91.8% | ACHN renal 95.3% | CAKI-1 renal 87.2% | CCRF-CEM leukemia 48.8% | MOLT-4 leukemia 31.2%

CCCCCCCCOc1ccc(/C=N/Nc2cc(C)nc3ccc(Cl)cc23)cc1
active: SN12C renal -82.4% | TK-10 renal -35.7% | ACHN renal -1.15% | CCRF-CEM leukemia 2.23% | MOLT-4 leukemia -14.1%
inactive: SK-MEL-2 melanoma 95.6% | EKVX NSCLC 55.7% | UO-31 renal 79.2% | CAKI-1 renal 41.6%

Nc1c(C(=O)Nc2ccc(Cl)cc2)cc(-c2nc3ccccc3s2)c(=O)n1NS(=O)(=O)c1ccc(Cl)cc1
inactive: SK-MEL-2 melanoma 102% | EKVX NSCLC 85.8% | SN12C renal 95% | UO-31 renal 85.9% | TK-10 renal 147% | ACHN renal 103% | CAKI-1 renal 86.4% | CCRF-CEM leukemia 97.6% | MOLT-4 leukemia 91.5%

COc1ccc(C(=O)c2cc(C)c(OC)c(C)c2)c(OC)c1N(C(=O)C(Cl)Cl)C(=O)C(Cl)Cl
inactive: SK-MEL-2 melanoma 27.2% | EKVX NSCLC 56.9% | SN12C renal 35.5% | UO-31 renal 37.8% | TK-10 renal 43.8% | ACHN renal 22.2% | CAKI-1 renal 43.2% | CCRF-CEM leukemia 10.7% | MOLT-4 leukemia 22.6%

O=C(/C=C/c1ccc[nH]1)c1ccc(-n2ccc(C(F)(F)F)n2)cc1
active: UO-31 renal -77.1%
inactive: SK-MEL-2 melanoma 95% | EKVX NSCLC 79.1% | SN12C renal 60.1% | TK-10 renal 103% | ACHN renal 99.5% | CAKI-1 renal 93.4% | CCRF-CEM leukemia 25.7% | MOLT-4 leukemia 72.5%

N#CSCC1CC(O)(c2ccccc2)C(c2ccccc2)C(c2ccc(F)cc2)O1 (configuration not stated)
active: SN12C renal -26.9% | TK-10 renal 0.365% | MOLT-4 leukemia -22%
inactive: SK-MEL-2 melanoma 53.6% | EKVX NSCLC 14% | UO-31 renal 11.2% | ACHN renal 25.2% | CAKI-1 renal 15.2% | CCRF-CEM leukemia 12.2%

CC(C)Sc1nc(NN)c(C#N)c(-c2ccccc2)n1
inactive: SK-MEL-2 melanoma 109% | EKVX NSCLC 94.1% | SN12C renal 98.8% | UO-31 renal 75.9% | TK-10 renal 107% | ACHN renal 93% | CAKI-1 renal 93.6% | CCRF-CEM leukemia 94.3% | MOLT-4 leukemia 97.4%

CCCCCCCCOC(=O)c1ccc(O)c(OC)c1
inactive: SK-MEL-2 melanoma 97.7% | EKVX NSCLC 105% | SN12C renal 85.8% | UO-31 renal 50.8% | TK-10 renal 98.6% | ACHN renal 103% | CAKI-1 renal 91.9% | MOLT-4 leukemia 12.9%
active: CCRF-CEM leukemia 1.05%

C=C1C(=O)O[C@H]2[C@H]1CC/C(CNC(=O)/C=C/c1ccc(Br)cc1)=C\CC[C@@]1(C)O[C@@H]21
active: SK-MEL-2 melanoma -18% | EKVX NSCLC -47.8% | SN12C renal -66.5% | UO-31 renal -98.2% | TK-10 renal -67.9% | ACHN renal -58.6% | CAKI-1 renal -91.8% | CCRF-CEM leukemia -2.6% | MOLT-4 leukemia -22.7%

C1=C2CNCC3=Cc4ccc5ccccc5c4OC23Oc2c1ccc1ccccc21
inactive: SK-MEL-2 melanoma 51.9% | EKVX NSCLC 66.4% | SN12C renal 63.2% | UO-31 renal 36.3% | TK-10 renal 89.7% | ACHN renal 37.2% | CAKI-1 renal 31.1% | CCRF-CEM leukemia 43.3% | MOLT-4 leukemia 45.8%

NC(=O)c1cccc(-n2ccc3cc(NC(=O)Nc4cc(C(F)(F)F)cc(C(F)(F)F)c4)ccc32)n1
inactive: SK-MEL-2 melanoma 76.6% | EKVX NSCLC 40.5% | SN12C renal 35.9% | UO-31 renal 47.4% | TK-10 renal 62.8% | ACHN renal 39.9% | CAKI-1 renal 41.4% | CCRF-CEM leukemia 53.7% | MOLT-4 leukemia 26.4%
